In all, about 420,000 compounds went through this assay and about 64,000 (15%) were called active. Another 27% or so got no clear call; they are omitted. A selection follows. A number with no mark means an inactive call. Calls come from the whole dose curve; as a rule, active = well fitted inhibition curve with a large enough effect; inconclusive = small, poorly fitted or top-dose-only effect; inactive = flat fitted curve, though single readings scatter.
% is set by controls: 0 for no effect and ±100 for the full control effect; potency is the fitted concentration of half-maximal effect.

The experiment can be described thus: qHTS for Inhibitors of human tyrosyl-DNA phosphodiesterase 1 (TDP1): qHTS in cells in absence of CPT. Note: nearly all actives have a fitted effect of over 55% in size. The settings on record: DT40 Tdp1-/- hTDP1 cells, no CPT, ATP luminescence, 48 h; activity change, negative = growth inhibition: at 46.2 µM (top of the series). In outline:
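Luminescent ATP content (CellTiter-Glo) served as the growth readout. Knockout chicken DT40 cells expressing human TDP1 were exposed to compounds without camptothecin for a minimum 48 hr at 37 °C.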
As for `O=C1CC(c2ccccc2)=NN1c1ccc([N+](=O)[O-])cc1`, the Potency is 16.4 µM (active).

On to `Cc1ccc(NC(=S)NC(NC(=O)Cc2cccc3ccccc23)C(Cl)(Cl)Cl)cc1` (stereo unspecified), for which the “activity change, negative = growth inhibition” value was -8.05%.

With `FC(F)(F)c1ccc2nnc(-c3c(Cl)cccc3Cl)n2c1`, the “activity change, negative = growth inhibition” value was -12.2%.

`O=C(C1CC(=O)N(C2CCCC2)C1)N1CCN(c2cccc(C(F)(F)F)c2)CC1` (stereo unspecified): the Potency was 11.6 µM (active).

As to `CCOc1ccc(S(=O)(=O)N/N=C(\C)c2ccc(Cl)c(Cl)c2Cl)cc1`, the “activity change, negative = growth inhibition” value is -21.3%.

With `O=[N+]([O-])c1ccc(Oc2ccc(F)cc2Br)c2ccncc12`, the Potency was 23.1 µM (active).

Take `Cc1ccc(C)c(NC(=O)CN(C)C(=O)c2ccc3ncsc3c2)c1`: the “activity change, negative = growth inhibition” value was -5%.

`Oc1c(C=Nc2cccc3nsnc23)ccc2ccccc12`: the “activity change, negative = growth inhibition” value is -28.4%.

Take `Cc1ccc(/C=N/NC(=O)C2=NNC(c3ccccc3)(c3ccccc3)C2)c(O)c1`: the Potency was 4.11 µM (active).

Take `CCOC(=O)C1CCN(C(=O)CC2C(=O)N(Cc3ccccc3)C(C)c3nc4ccccc4n32)CC1` (stereo unspecified): the “activity change, negative = growth inhibition” value is -12.5%.

As to `CCOc1ccc(N/C=C/C(=O)c2ccccc2)cc1`, the “activity change, negative = growth inhibition” value is -23.6%.

In the case of `O=C(NCC(=O)N1CCN(c2ccccc2F)CC1)c1cccs1`, the “activity change, negative = growth inhibition” value was 6.86%.

As for `COc1cc(C)ccc1OCC(=O)OCC(=O)c1ccc[nH]1`, the “activity change, negative = growth inhibition” value is -12.9%.

In the case of `Cc1csc(NC(=O)c2ccc(-c3ccc(Cl)cc3Cl)o2)n1`, the Potency was 5.17 µM (active).

With `COC(=O)N1CCC2(CCCN(c3ccncc3)C2)CC1`, the “activity change, negative = growth inhibition” value is -23.2%.

Turning to `CCOc1ccccc1NC(=O)c1cccnc1`, the “activity change, negative = growth inhibition” value was 8.78%.

`CSc1nc(Nc2ccc(F)cc2)cc(-c2ccccc2)n1`: the Potency was 23.1 µM (active).

Consider `Cc1nc(Cl)cc(N/N=C/c2ccccc2)n1`, for which the “activity change, negative = growth inhibition” value is -0.294%.

For `CCCCOc1ccc(C(=O)Nc2cccc(-c3nc4ccccc4o3)c2C)cc1`, the “activity change, negative = growth inhibition” value is -15%.

For the molecule `CCOC(=O)[C@]12CCC=C1N(Cc1ccco1)C(=O)[C@H](CC(=O)N1CCSCC1)C2`, the “activity change, negative = growth inhibition” value is -10.7%.

Consider `CN(C)S(=O)(=O)c1cccc(NC(=O)COC(=O)C2(c3ccccc3F)CCCC2)c1`, for which the Potency is 13 µM (active).

With `CCCSc1nc2[nH]ncc2c(=O)[nH]1`, the “activity change, negative = growth inhibition” value was 3.13%.

On to `Cc1nn(Cc2ccccc2)c(C)c1NS(=O)(=O)c1ccccc1`, for which the “activity change, negative = growth inhibition” value is -22.6%.

`Cc1ccc(CNC(=O)CCC(=O)N2Cc3ccccc3Oc3ncccc32)cc1`: the “activity change, negative = growth inhibition” value was -21.9%.

As to `FC(F)(F)c1ccc(-n2cn[nH]c2=S)cc1`, the “activity change, negative = growth inhibition” value is -10.5%.

On to `COc1ccc(O)c(C=Nc2cc(C)on2)c1`, for which the “activity change, negative = growth inhibition” value was 0.215%.

As to `Cc1ccc(S(=O)(=O)N(C)C)cc1NC(=O)c1ccccc1Br`, the “activity change, negative = growth inhibition” value is -10.6%.

In the case of `CN1CCN(CC#CCC2(O)c3ccccc3-c3ccccc32)CC1`, the “activity change, negative = growth inhibition” value was -7.87%.

For `OCCNc1ncnc2oc(-c3ccco3)c(-c3ccco3)c12`, the Potency was 20 µM (active).

For the molecule `Cc1cc(NC(C)C)n2c(nc3ccccc32)c1C#N`, the “activity change, negative = growth inhibition” value was -24.2%.

For `Cc1ccc(NC(=O)NCC(c2cccnc2)N2CCOCC2)cc1` (stereo unspecified), the “activity change, negative = growth inhibition” value is 6.95%.

Take `COc1ccc(C(=O)COC(=O)CN2C(=O)C3CC=CCC3C2=O)c(OC)c1` (stereo unspecified): the “activity change, negative = growth inhibition” value was -1.18%.

Regarding `CCN(Cc1ccccc1)S(=O)(=O)c1cc(C(=O)O)ccc1OC`, the “activity change, negative = growth inhibition” value is 4.3%.

In the case of `O=C(Cc1ccccc1)Nc1cccc(C(=O)N/N=C/c2ccco2)c1`, the “activity change, negative = growth inhibition” value was -23.6%.

On to `S=C(NN=Cc1ccccn1)Nc1ccccn1`, for which the Potency is 1.46 µM (active).

For `Cc1cc(C)nc(NS(=O)(=O)c2ccc(NC(=O)c3cc(=O)c4ccc(C)c(C)c4o3)cc2)n1`, the “activity change, negative = growth inhibition” value is -12.7%.

As to `COc1ccc(NC(=O)c2sccc2SCC#N)cc1`, the “activity change, negative = growth inhibition” value is -7.74%.

For `CN(CC(=O)NNC(=O)CNC(=O)c1ccccc1Cl)S(=O)(=O)c1ccc(Cl)cc1`, the “activity change, negative = growth inhibition” value is -14.8%.

On to `COc1ccc(C#Cc2c(-c3ccc(OC)cc3)oc3ccc(-c4ccc5c(c4)OCO5)cc23)cc1`, for which the “activity change, negative = growth inhibition” value is -5.09%.

`Cc1ccc(-n2c(SCC(=O)Nc3ccc4c(c3)OCO4)nnc2-c2ccccn2)cc1`: the “activity change, negative = growth inhibition” value was -12.9%.

As for `COc1ccc(CCNC(=O)c2ccco2)cc1`, the “activity change, negative = growth inhibition” value is -29.5%.

For `Cc1ccc(C(NC(=O)N2CCCC2)C(Cl)(Cl)Cl)cc1F` (stereo unspecified), the Potency is 20.6 µM (active).

Turning to `O=C(c1c(F)cccc1F)N1CCN(c2ncc(Br)cn2)CC1`, the “activity change, negative = growth inhibition” value is -26.9%.

Take `COc1ccc(N2CCN(C(=O)COc3ccc4c(C)cc(=O)oc4c3)CC2)cc1`: the “activity change, negative = growth inhibition” value was -28%.

With `O=S(=O)(Nc1cccc(Oc2ccc(Cl)cc2)n1)c1ccc(F)cc1`, the “activity change, negative = growth inhibition” value is 1.53%.

`NC(=O)C1CC(=O)N(c2ccc(OCC(=O)NCc3ccccc3)cc2)C1` (stereo unspecified): the “activity change, negative = growth inhibition” value was 0.0429%.

With `[O-][n+]1c2c(nn1-c1ccc(Cl)c(Cl)c1)-c1nonc1CC2`, the “activity change, negative = growth inhibition” value is -14.7%.

As for `CCCN(CC(=O)Nc1ccccc1C)C(=O)c1cc(=O)[nH]c2ccccc12`, the “activity change, negative = growth inhibition” value is -16.5%.

Consider `CCn1c(/C=N/NC(=O)c2ccc(OC)cc2)nc2ccccc21`, for which the Potency is 16.4 µM (active).

As to `CCc1c(C)sc(NC(=O)C2c3ccccc3Oc3ccccc32)c1C(=O)OC(C)C`, the “activity change, negative = growth inhibition” value is 0.406%.

Take `CCOC(=O)[C@]12CCCC=C1N(CCC1=CCCCC1)C(=O)[C@H](CC(=O)NCCCOC)C2`: the Potency was 20.6 µM (active).

These data come from PubChem BioAssay AID686978 (National Center for Advancing Translational Sciences (NCATS), 2013).
